FMDV inh – foot and mouth disease virus antiviral activity | Potency, µM (series often up to 57.9 µM), for the others: at the top dose activity change, negative = inhibition, hits mostly inhibitors | 410,000 tested, 1.2% active | FMDV antiviral cell-based qHTS; calls by dose curve; tested in HEK293T cells; note: read-out not given here; potency is the fitted concentration of half-maximal effect; nearly all actives have a fitted effect of over 45% in size
MARV entry inh – inhibitors of Marburg virus binding or cell entry; 300,000 tested, 1.8% active; Potency, µM (top dose mostly 37.8 µM), for inactives: at the highest dose activity change, negative = inhibition, usual class: inhibitors; Marburg virus pseudotyped entry inhibition, cell reporter; calls by dose curve; tested in HEK293 cells; note: potency is the fitted concentration of half-maximal effect
HCMV antiviral – blocks human cytomegalovirus replication | HFF cells, HCMV-luciferase reporter, 72 h; hits give low values | activity change, negative = inhibition, % at 57.5 µM | 410,000 tested, 4.5% active; in the data active = activity change below about -60%; inconclusive = no clear call, values can overlap the other calls; inactive = above about -39%
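Human foreskin fibroblasts infected with luciferase-reporter HCMV at MOI 1 PFU/cell, compounds at two doses. Luciferase measured 72 h post infection; normalized to buffer-only basal and Salinomycin (10uM) controls.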
LASV entry inh – inhibitors of Lassa virus binding or cell entry; Lassa virus pseudotype entry inhibition, cell reporter; 300,000 tested, 1.2% active; AID 540256; Potency, µM (top dose mostly 37.9 µM), without a hit: top-dose activity change, negative = inhibition, hits mostly inhibitors; calls by dose curve; tested in HEK293 cells; note: potency is the fitted concentration of half-maximal effect; nearly all actives have a fitted effect of over 50% in size
An asterisk follows results filed as active; ? = inconclusive; / = no result shown; + = active, no number; [ ] = another dose, or the depositor's remark. The list is not random: actives were taken first. Their share in the collection is about 6.2%. % is set by controls: 0 for no effect and ±100 for the full control effect.

SMILES	FMDV inh	MARV entry inh	HCMV antiviral	LASV entry inh
Fc1ccc(C2CCNCC2COc2ccc3c(c2)OCO3)cc1 (stereo not given)	-15%	?	-34	?
CCN(CC)S(=O)(=O)c1cccc(-c2nnc(SCCOc3ccc(Cl)cc3)o2)c1	?	?	-19	?
C[C@H]1O[C@@H](O[C@H]2[C@@H](O)C[C@H](O[C@H]3[C@@H](O)C[C@H](O[C@H]4CC[C@@]5(C)[C@H](CC[C@@H]6[C@@H]5CC[C@]5(C)[C@@H](C7=CC(=O)OC7)CC[C@]65O)C4)O[C@@H]3C)O[C@@H]2C)C[C@H](O)[C@@H]1O	?	0.058µM*	/	0.21µM*
Cc1cc(NC(=O)COC(=O)c2nccnc2N)n(-c2ccccc2)n1	-19%	11%[46.1 µM]	-24	13%
COc1ccc2c(CSc3nnc(-c4cccnc4)n3-c3ccccc3F)cc(=O)oc2c1	-16%	-18%	12	-12%
Cc1ccc(OCCCc2c(C)n[nH]c2C)cc1	-11%	?	?	-9%[46.1 µM]
O=C(NCCCN1CCOCC1)c1ccc2c(c1)N(Cc1ccccc1)C(=O)c1ccccc1S2	2%	/	0	2%[46.1 µM]
Cc1nc(SCC(=O)N2CCN(c3ccccc3)CC2)c2oc3ccccc3c2n1	25µM*	-28%	0	?
COc1ccc(CCN(C)C/C=C/c2ccccc2)cc1OC	-21%	/	2	/
COc1cc(CC(=O)Nc2cccc(S(=O)(=O)N(C)c3ccccc3)c2)cc(OC)c1OC	22µM*	/	?	/
CC(=O)c1sc(NC(=O)C=C(C)C)nc1C	47%	1%	-69*	8%
COc1ccccc1CNc1nc(NCc2cnc(C)cn2)c2sccc2n1	-21%	/	-2	/
COc1cccc(-c2cc(C(F)(F)F)n3ncc(C(=O)NCC4CCCO4)c3n2)c1 (stereo not given)	28µM*	?	-26	?
C/C1=C\CC(C)(C)/C=C/C(=O)[C@@H](C)CCC[C@H](C)CC(=O)C1	/	/	-1	/
CCOc1ccc2nc(N(CCN(C)C)C(=O)c3ccc4c(c3)CCCC4)sc2c1	-21%	?	/	?
CC(NS(=O)(=O)OCC(Cl)(Cl)Cl)c1ccc(C(C)(C)C)cc1 (stereo not given)	22µM*	/	38	/
Cc1cnc(C)c(-c2ccc3c(c2)CC(CNC(=O)Cc2c(C)[nH]c4ccccc24)O3)n1 (stereo not given)	-24%	/	/	/
O=C1C=C(Nc2cccc3cccnc23)c2ccccc2C1=O	28µM*	?	-75*	0%[46.1 µM]
C[C@H](NC(=O)OCc1ccccc1)C(=O)OCN1C(=O)c2ccccc2C1=O	/	-6%	/	/
CCOC(=O)C1=C(c2ccccc2)N=c2s/c(=C\c3ccc(O)cc3)c(=O)n2C1c1cccs1 (stereo not given)	25µM*	?	45	16µM*
CN(C)c1cc[n+](CC(=O)Nc2ccc(Cl)c([N+](=O)[O-])c2)cc1	-5%	?	-96*	-10%[46.1 µM]
CC(=O)N1CCc2c(sc(NC(=O)CSc3ccccc3)c2-c2nc3ccccc3s2)C1	-10%	/	-97*	-18%[46.1 µM]
COc1ccc(C(=O)C2CCCN(C(=O)CCc3scnc3C)C2)c(C)c1 (stereo not given)	-19%	4%[46.1 µM]	-76*	-22%[46.1 µM]
Cc1nc(CN2CCN(C(=O)CC3(c4ccccc4Cl)CC(=O)N(C)C3=O)CC2)cs1 (stereo not given)	3%	/	/	/
COc1ccc(OC)c(CN(CC(C)C)S(=O)(=O)c2ccccc2Br)c1	/	/	-35	/
SMILES	FMDV inh	MARV entry inh	HCMV antiviral	LASV entry inh
Cc1cc(Nc2cccc(F)c2)nc(N2CCOCC2)n1	-9%	/	167	/
Cc1ccc[n+](-c2nc([O-])sc2C=O)c1	-5%	-11%[46.1 µM]	-22	-3%
O=C(Nc1ccccc1SCC1CSc2nc3ccccc3c(=O)n21)c1cccc(Cl)c1 (stereo not given)	0%	?	-96*	2.5µM*
CCCCOC(=O)/C=C/c1ccc(OC(=O)OC)c(OC(=O)OC)c1	-2%	11µM*	-18	?
CCS(=O)(=O)Nc1cc(-c2cn3ccc(C)cc3n2)ccc1C	34%	?	80	?
O=C(Nc1cc(S(=O)(=O)N2CCCCC2)ccc1N1CCCCC1)C1CC1	-10%	/	-61*	/
O=C(c1ccc2c(c1)OCO2)c1cn(Cc2ccc(Cl)cc2)c2ccc(F)cc2c1=O	-24%	?	-9	-7%[46.1 µM]
CC(C)c1ccc(NC(=O)c2ccc(NC(=O)CCS(=O)(=O)c3cccs3)cc2)cc1	7%	?	6	26%[46.1 µM]
O=c1c2ccccc2nc(/C=C/c2ccc(O)c(O)c2)n1-c1ccccc1	?	/	78	/
CC(CCN1CCCc2nc(C)c(C)cc21)=NO[C@H](C)c1cn([C@@H]2COC[C@@H]2O)nn1	/	7%[14.2 µM]	/	?
O=C(CN1C(=O)S/C(=C\c2ccccc2F)C1=O)NC1C=CS(=O)(=O)C1 (stereo not given)	0%	/	-63*	/
COc1ccc(Cc2c(-c3cccc(Cl)c3)nc3ccc(C)cn23)c(C)c1	30%	/	15	/
Cc1cc(C)c(NS(=O)(=O)c2ccc(-c3cnc(C4CC4)o3)cc2)c(C)c1	-8%	/	-92*	?
COc1ccc(-n2c(=O)c(-c3cccs3)nc3cnc(N(C)C)nc32)cc1	-11%	/	/	/
O=[N+]([O-])c1ccc(S(=O)Cc2ccccc2)c([N+](=O)[O-])c1 (stereo not given)	14µM*	?	-97*	11µM*
CCN(C(=O)c1cnc(N2CCN(c3ncccn3)CC2)c2ccccc12)c1cccc(Cl)c1	20µM*	?	-85*	?
COCCNC(=O)/C(C#N)=C/c1cccc(/C=C(\C#N)C(=O)NCCOC)c1	14µM*	?	-68*	?
O=C(NCC1CCCO1)C(=Cc1cccc([N+](=O)[O-])c1)C(=O)NCC1CCCO1 (stereo not given)	?	12µM*	-99*	?
COc1ccc2c(c1)c1c(c(=O)n(Cc3ccccc3)c(=O)n1CC(=O)Nc1c(C)cccc1C)n2C	-8%	/	-2	7%[46.1 µM]
COc1ccc(C(C(=O)NC2CCCC2)N(C(=O)c2ccco2)c2ccc3c(c2)OCO3)cc1OC (stereo not given)	12%	-1%	-75*	-2%
O=C(O)c1cccc(N2C(=O)c3ccc(C(=O)c4cccc([N+](=O)[O-])c4)cc3C2=O)c1	-4%	-4%[46.1 µM]	-21	1%[46.1 µM]
O=C(Nc1ccc(Oc2ccc(NC(=O)Nc3ccccc3Cl)cc2)cc1)Nc1ccccc1Cl	-10%	?	-62*	?
Nc1ccc2ccc(N)cc2c1	/	/	-65*	/
CN(C)S(=O)(=O)c1ccc(C(=O)NCCSc2c(-c3ccccc3)[nH]c3ccccc23)cc1	?	-5%[46.1 µM]	-72*	?
Cc1nc2c(cnn2-c2ccccc2Cl)c(=O)n1-c1ccc(N2CCC(C)CC2)cc1	-21%	?	-63*	?
O=S(=O)(NCC(c1ccco1)N1CCOCC1)c1ccc(F)cc1 (stereo not given)	2%	/	7	-11%[46.1 µM]
c1ccc2c(N3CCNCC3)cccc2c1	-24%	11µM*	16	-9%
CCOC(=O)CC(=O)CSc1nc2sc(C)cc2c(=O)n1Cc1ccco1	-28%	-5%	-25	0%
CCOc1ccccc1OCC(=O)OCC(=O)Nc1ncc(Cl)cc1Cl	-20%	11%	-72*	8%
